Experimental data reported in publication PMC5540273 (PLoS ONE, 2017).

The molecules below were run on AURKA. Conditions: concentration: 1 μM, replicates: in singlicate; n = 1.
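Note: KINOMEscan kinase panel screen.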

| Compound | %Inh |
| --- | --- |
| NS(=O)(=O)CCc1cccc(Nc2nccc(-c3c(-c4cccc(NC(=O)c5c(F)cccc5F)c4)nn4ccccc34)n2)c1 [GSK336735] | 93.5% |
| COc1ccc(CNC(=O)NC2CCN(c3ccnc(Nc4ccc(OC)cc4)n3)C2)cc1 (stereo not shown) [GSK1379727] | 5% |
| c1ccc(-c2cc(-c3c[nH]nc3-c3ccccn3)ccn2)cc1 [GW576604] | 14% |
| Cn1cc(-c2ccc3c(c2)CCN3C(=O)Cc2ccccc2Cl)c2c(N)ncnc21 [GSK2608885] | 98% |
| Cc1nnc(-c2ccc3ncc(-c4ccc(S(C)=O)cc4)n3c2)o1 (stereo not shown) | 18% |
| Cc1ccc(NC(=O)c2ccnc(N3CCN(C)CC3)c2)cc1-c1ccc(C(=O)NCC2CC2)cc1 [GW775604] | 0% |
| CN(C1=C(c2ccccc2)C(=O)NC1=O)c1ccccc1 [SB-334860] | 21% |
| Cc1ccc(C(=O)NCC(N)=O)cc1-n1c(C)cc(OCc2ccc(F)cc2F)c(Br)c1=O | 0% |
| NCC(NC(=O)c1cc(-c2cn[nH]c2)c(-c2ccnc3[nH]ccc23)s1)c1ccccc1.O=C(O)C(F)(F)F.O=C(O)C(F)(F)F (stereo not shown) [GSK1325775] | 95.6% |
| CNc1ncnc2[nH]ncc12 [SKF-18355] | 2% |
| CCCCCc1nc2c(N)ncnc2n1CCCCC [SKF-97255] | 10% |
| C[C@@H](Oc1cc(-n2cnc3ccc(NC(=O)NC(C)(C)C)cc32)sc1C(N)=O)c1ccccc1Cl [GSK346294] | 8% |
| Cl.Oc1cccc(Nc2ccnc3cc(-c4ccncc4)ccc23)c1 [GW494601] | 23% |
